Results published in PMC5540273 (PLoS ONE, 2017).

How the values were obtained:
Details in all cases: concentration: 1 μM, replicates: in singlicate; n = 1
[1] = system: T1, MINK
T1 construct: gene MINK1

[2] = system: MKK7
[3] = system: MKNK1
[4] = system: MKNK2
[5] = system: T2, MLCK
T2 construct: gene MYLK3

[6] = system: T3, MLK1
T3 construct: gene MAP3K9

[7] = system: MLK2
[8] = system: MLK3
[9] = system: MRCKA
[10] = system: T4, MRCKB
T4 construct: gene CDC42BPB

[11] = system: MST1R
[12] = system: T5, MST1
T5 construct: gene STK4

[13] = system: T6, MST2
T6 construct: gene STK3

[14] = system: T7, MST3
T7 construct: gene STK24

[15] = system: MST4
[16] = system: MTOR
[17] = system: MUSK
[18] = system: MYLK2
[19] = system: MYLK4
[20] = system: MYLK
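Further: KINOMEscan kinase panel screen.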

SMILES	%Inh [1]	%Inh [2]	%Inh [3]	%Inh [4]	%Inh [5]	%Inh [6]	%Inh [7]	%Inh [8]	%Inh [9]	%Inh [10]	%Inh [11]	%Inh [12]	%Inh [13]	%Inh [14]	%Inh [15]	%Inh [16]	%Inh [17]	%Inh [18]	%Inh [19]	%Inh [20]
COc1ccc(CSc2nnc(-c3ccc4c(c3)CCO4)o2)cc1	0%	0%	0%	0%	0%	0%	15%	0%	0%	0%	13%	0%	0%	0%	0%	0%	0%	0%	3%	0%
COc1ccc2cc(-c3nc(-c4ccccc4C(C)C)[nH]c3-c3ccncc3)ccc2c1 [SB-660566]	0%	0%	5%	22%	6%	0%	0%	0%	4%	1%	42%	7%	58%	0%	0%	31%	18%	15%	4%	0%
Cc1nccc(-c2c(-c3ccc(F)cc3)ncn2CCCN2CCOCC2)n1.Cl [SB-282975]	18%	0%	11%	1%	0%	0%	22%	25%	23%	0%	0%	7%	5%	0%	5%	21%	0%	6%	0%	30%
CCn1c(-c2c(N)noc2C)nc2cnccc21 [SB-737856]	0%	0%	0%	12%	0%	0%	0%	1%	8%	1%	3%	15%	0%	0%	0%	28%	6%	7%	9%	6%
CNC(=O)c1ccc(C)c(-n2c(C)cc(OCc3ccc(F)cc3F)c(Br)c2=O)c1	0%	0%	0%	100%	0%	0%	0%	19%	0%	8%	0%	0%	0%	0%	0%	33%	6%	9%	3%	0%
Fc1ccc(-c2nn3cccc(F)c3c2-c2ccncc2)cc1 [GW475620]	27%	16%	0%	0%	0%	2%	31%	18%	23%	34%	18%	30%	0%	0%	0%	20%	11%	0%	0%	14%
O=C(Nc1n[nH]c2nc(-c3ccco3)c(Br)cc12)C1CCN(Cc2ccccc2)C1.O=C(O)[C@H](O)[C@@H](O)C(=O)O (stereo not shown) [SB-742034]	15%	0%	0%	27%	25%	8%	20%	9%	0%	0%	7%	0%	46%	13%	9%	0%	0%	89%	25%	3%
COc1cccc(CNC(=O)NC2CCN(c3ccnc(Nc4ccc(F)cc4)n3)C2)c1 (stereo not shown) [GSK1379723]	0%	31%	13%	8%	0%	0%	0%	0%	29%	8%	44%	11%	0%	0%	0%	15%	7%	0%	0%	0%
O=C1NC(=O)C(c2ccc(Cl)cc2)=C1Nc1ccc(O)cc1 [SB-340867]	11%	0%	0%	0%	0%	0%	0%	4%	8%	0%	0%	0%	0%	0%	0%	0%	0%	0%	3%	11%
Cc1ccccc1Cn1ccn2c(=O)cc(N3CCOCC3)nc12 [GSK2269905]	0%	0%	0%	10%	0%	0%	17%	3%	0%	0%	17%	0%	0%	0%	0%	9%	2%	8%	0%	0%
COC(=O)C(Cc1ccccc1)NC(=O)NC1CCN(c2ccnc(Nc3ccc(F)cc3)n2)C1 (stereo not shown) [GSK1379714]	2%	0%	0%	0%	5%	0%	0%	15%	22%	0%	39%	5%	0%	3%	0%	33%	8%	0%	13%	11%
